Activity calls are given as the source filed them. Calls come from the whole dose curve; as a rule, active = well fitted curve in the direction sought with a large enough effect in the repeat runs; inconclusive = weak or mixed curves; inactive = flat fitted curve, though single readings scatter.
% is set by controls: 0 for no effect and ±100 for the full control effect.

This test in a line: qHTS assay to test for compound auto fluorescence at 590 nm (red) in HepG2 cell free culture (AID 720684). Conditions: cell-free medium autofluorescence, red 540/590 nm; series mostly up to 91.3 µM; fluorescence, % of Rose Bengal: at the top concentration. From the text: U.S. Tox21 Program National Center for Advancing Translational Sciences [NCATS] NIH Chemical Genomics Center [NCGC] U.S. Environmental Protection Agency [EPA] National Institutes of Environmental Health Sciences [NIEHS] National Toxicology Program [NTP] U.S. Food and Drug Administration [FDA] Tox21 Assay Overview: Compound auto fluorescence often interferes with screening of the compound library against various biological targets and signaling pathways. Some of these compounds may have fluorophoric properties. Such properties may interfere with the assay outputs resulting in false positives and/or negatives. To decrease such complications and ensure the compound activities are relevant in terms of biological response, the Tox21 10K compound library was screened for auto fluorescence. From the fluorophores used as reporter signals in our screening assays, the auto fluorescence equivalencies of compounds against three fluorophores have been evaluated: Triamterene, Fluorescein and Rose Bengal sodium for blue, green and red fluorescence, respectively. The fluorescence intensities were measured using Excitation/Emission wavelengths at 405/460nm, 485/535nm and 540/590nm for blue, green and red labels, respectively. This assay includes the red fluorescence data.
Tox21 Assay Protocol Summary: 5 uL of culture medium (MEM containing 10% FBS) per well was dispensed into black wall/clear bottom 1536-well plates using a Multidrop Combi Dispenser (ThermoFisher Scientific, Waltham, MA). After 23 nL compound or DMSO vehicle was transferred into assay plate by a pintool work station (Kalypsys, San Diego, CA), fluorescence intensities in the assay plates were measured by an Envision (PerkinElmer, Shelton, CT) plate reader using three labels for measuring blue, green and red fluorescence at […] 460, 535 and 590nm respectively.
Consider `C=C(Cl)CSC(=S)N(CC)CC`, for which the “fluorescence, % of Rose Bengal” value was -0.418% [at 95.7 µM] (inactive).

For `CCOc1cc(OP(=S)(OC)OC)nc(CC)n1`, the “fluorescence, % of Rose Bengal” value is -0.0803% (inactive).

On to `CCNc1nc(Cl)nc(NC(C)(C)C)n1`, for which the “fluorescence, % of Rose Bengal” value was -0.115% (inactive).

In the case of `CCOC(=O)CC(SP(=S)(OC)OC)C(=O)OCC` (stereo not given), the outcome was inactive.

`C=CCc1cc(OC)c2c(c1)OCO2`: the “fluorescence, % of Rose Bengal” value is -0.0994% [at 95.7 µM] (inactive).

As to `CON(C)C(=O)Nc1ccc(Br)cc1`, the “fluorescence, % of Rose Bengal” value was 0.0168% (inactive).

For the compound `CCOC1Oc2ccc(OS(C)(=O)=O)cc2C1(C)C` (stereo not given), the “fluorescence, % of Rose Bengal” value is 0.0646% (inactive).

For the compound `CCN[C@@H](C)Cc1ccccc1`, the “fluorescence, % of Rose Bengal” value is -0.213% [at 95.7 µM] (inactive).

As for `CC[C@H](N)c1ccccc1`, the “fluorescence, % of Rose Bengal” value is -0.0825% (inactive).

In the case of `Cn1c(CCCC(=O)O)nc2cc(N(CCCl)CCCl)ccc21`, the “fluorescence, % of Rose Bengal” value was 0.0054% [at 46 µM] (inactive).

For `CN1COCN(Cc2cnc(Cl)s2)/C1=N\[N+](=O)[O-]`, the “fluorescence, % of Rose Bengal” value was 0.177% (inactive).

As for `CCC1(c2ccccc2)C(=O)N(COC)C(=O)N(COC)C1=O`, the “fluorescence, % of Rose Bengal” value is 0.0062% [at 46 µM] (inactive).

For `Cc1ccc2cc(C)ccc2c1`, the “fluorescence, % of Rose Bengal” value is 0.59% (inactive).

For the compound `NNC(N)=O`, the “fluorescence, % of Rose Bengal” value was -0.525% [at 95.7 µM] (inactive).

Regarding `Oc1ccc2c3c1O[C@H]1[C@@H](O)C=C[C@H]4[C@@H](C2)NCC[C@@]341`, the “fluorescence, % of Rose Bengal” value was 0.133% [at 95.7 µM] (inactive).

With `N#CN=C1SCCN1Cc1ccc(Cl)nc1`, the “fluorescence, % of Rose Bengal” value was -0.111% (inactive).

With `CCSC(=O)Cl`, the “fluorescence, % of Rose Bengal” value is -0.0221% [at 95.7 µM] (inactive).

Consider `Cc1cccc2sc3nncn3c12`, for which the “fluorescence, % of Rose Bengal” value is -0.199% (inactive).

With `CN(C)CCc1c[nH]c2cccc(OP(=O)(O)O)c12`, the “fluorescence, % of Rose Bengal” value is 0.0097% (inactive).

Regarding `N#CC(Br)(Br)C(N)=O`, the “fluorescence, % of Rose Bengal” value was 0.174% (inactive).

In the case of `COC(=O)c1ccccc1CS(=O)(=O)NC(=O)Nc1nc(OC)cc(OC)n1`, the “fluorescence, % of Rose Bengal” value was 0.153% (inactive).

For `ClCC1CO1` (stereo not given), the compound was classed as inactive.

As to `CCC(C(N)=O)N1CCCC1=O` (stereo not given), the “fluorescence, % of Rose Bengal” value was 0.383% [at 46 µM] (inactive).

As to `Cc1ccc(Cl)c(O)c1`, the “fluorescence, % of Rose Bengal” value was -0.0694% [at 46 µM] (inactive).

Regarding `CC(O)CCl` (stereo not given), the “fluorescence, % of Rose Bengal” value is -0.0745% (inactive).

As to `COc1ccc(CN2CCNCC2)c(OC)c1OC`, the fluorescence, % of Rose Bengal was 0.0451% [at 18.6 µM] (inactive).

In the case of `C/C(=N\NC(=O)Nc1cc(F)cc(F)c1)c1ncccc1C(=O)O`, the “fluorescence, % of Rose Bengal” value was 0.0043% (inactive).

On to `CC(=O)OCC1=C(C(=O)O)N2C(=O)[C@@H](N)[C@H]2SC1`, for which the fluorescence, % of Rose Bengal is 0.155% [at 18.6 µM] (inactive).

Regarding `CCOC(=O)c1ncn2c1CN(C)C(=O)c1c(I)cccc1-2`, the “fluorescence, % of Rose Bengal” value was 0.137% [at 46 µM] (inactive).

Consider `COc1ccccc1OC`, for which the “fluorescence, % of Rose Bengal” value was 0.0326% (inactive).

As to `NNCc1ccccc1`, the “fluorescence, % of Rose Bengal” value was -0.0491% [at 95.7 µM] (inactive).

For `COc1cccc(C=O)c1`, the “fluorescence, % of Rose Bengal” value is 0.101% (inactive).

On to `O=CCCl`, for which the “fluorescence, % of Rose Bengal” value is 0.529% (inactive).

Turning to `CC(C)C(C)(N)C#N` (stereo not given), the “fluorescence, % of Rose Bengal” value is 0.233% (inactive).

Take `N=C(N)[Se]`: the “fluorescence, % of Rose Bengal” value is 0.204% (inactive).

For the compound `CC(C)(C)C(=O)C(Cl)Cl`, the “fluorescence, % of Rose Bengal” value was -0.2% (inactive).

On to `CN(C)CCN(C)C`, for which the “fluorescence, % of Rose Bengal” value was -0.0588% (inactive).

With `O=c1[nH]c2ccccc2o1`, the “fluorescence, % of Rose Bengal” value is 0.0362% (inactive).

As to `O=C(O)C(F)(F)C(F)(F)C(F)(F)C(F)(F)C(F)(F)C(F)(F)F`, the “fluorescence, % of Rose Bengal” value is 0.545% (inactive).

With `O=C/C=C/c1ccco1`, the “fluorescence, % of Rose Bengal” value was -0.0145% (inactive).

The values above are taken from PubChem BioAssay (Tox21).
